High-throughput results as filed in PubChem.
Dicer inh – inhibitors of Dicer pre-microRNA processing, primary screen, biochemical, cat-ELCCA, chemiluminescence | Endoribonuclease Dicer (Homo sapiens), Q9UPY3 | cat-ELCCA pre-miR-21 Dicer processing; stronger effect = higher value | z-score at 25 µM | hit rate 6% among 47,000 | AID 1347074, 2019; in the data active means z-score above about 3, passing the limit was not always enough;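 further: plate controls were vehicle for no effect and no enzyme for full effect; higher signal means more uncleaved substrate so more Dicer inhibition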
Starred values were filed as active, the others as inactive. Many of the other results were omitted from the sample, so hits are more common in it than they were.

SMILES	Dicer inh
Cc1ccc(C)n1-c1ccc(C2(O)CCSc3ccc(F)cc32)cc1 (configuration not stated)	4*
C#CCOC(=O)CCCN1C(=O)c2cccc3cccc(c23)C1=O	-1.5
Cc1ccc(NC2=CC(=O)CC(C)(C)C2)cc1C	3.5*
N#Cc1ccc(Sc2ccccc2)nc1	-0.72
O=C(CSc1nc(-c2ccc(F)cc2)cc(C(F)(F)F)n1)NCc1cccnc1	1.5
O=C(COC(=O)c1ccccc1Nc1ccccc1F)c1ccccc1	-6.3
CC(C)(C)c1ccc(NC(=O)NC2CCCc3ccccc32)cc1 (configuration not stated)	1.4
CC(C)CC(NC(=O)OC(C)(C)C)C(=O)NCc1ccccc1 (configuration not stated)	0.85
O=C(Nc1ccc(Cl)cc1)NN1CC(=O)N(c2ccccc2F)CC1=O	4.9*
COc1ccccc1OCCn1c(N)nc2ccccc21	0.3
COCOc1ccc(C(=O)CC(=O)c2ccccc2O)cc1	1.3
C=CCN1C(=O)C2(/C(=C(/O)c3ccccc3)C(=O)C(=O)N2CCOC)c2ccccc21 (configuration not stated)	1.7
CC(C)NC(=O)CCCSc1nc(-c2ccco2)cc(C(F)(F)F)n1	1.4
Cc1nnc(NC(=S)NC(=O)c2ccc(Cl)cc2)s1	0.59
CCOC(=O)NN(C(=O)OCC)/C(=C\C=C\N1CCCC1)c1nnn(-c2ccc(Cl)cc2)n1	-2.5
CC(C)(C)c1csc(=S)n1CCc1ccc(Cl)cc1	1.5
CCCOc1cccc(C2c3c(oc4ccccc4c3=O)C(=O)N2c2ccccn2)c1 (configuration not stated)	-5.9
COc1ccc2[nH]cc(CCNC3CC(=O)N(c4ccc(Br)cc4)C3=O)c2c1 (configuration not stated)	3.5*
COC(=O)Cn1c2ccc(Cl)cc2c2nc3ccccc3nc21	-0.38
COc1ccc(-c2nnc3c4cnn(-c5ccccc5)c4ncn23)cc1	0.08
O=C1CC(c2nc3ccccc3n2Cc2ccc(Cl)cc2)CN1c1ccccc1 (configuration not stated)	5.9*
C=CCNC(=O)COc1ccc2c(c1C)OC(C)(C)CC2=O	1.7
COc1ccccc1-c1nnc2ccc3ccccc3n12	3*
CCOc1ccc(N2C(=O)C3ON(c4ccccc4)C(c4ccco4)C3C2=O)cc1 (configuration not stated)	-1.3
CCOC(=O)NNC(=S)Nc1cccc(C)c1	3.8*
SMILES	Dicer inh
COCCCN1C(=O)C(=O)/C(=C(\O)c2ccc(C)cc2)C12C(=O)N(C)c1ccccc12 (configuration not stated)	-1.7
CCOC(=O)C(O)(c1ccc(NC)cc1)C(F)(F)F (configuration not stated)	31
CC(C)(C)C(=O)NC(=O)Nc1cc(C(F)(F)F)cc(C(F)(F)F)c1	1.8
CC1=C(C(=O)OCCOc2ccccc2)C(c2cccc(O)c2)C2=C(CC(c3ccccc3)CC2=O)N1 (configuration not stated)	1.2
O=C1/C(=C/c2ccc[nH]2)Cc2ccccc21	-0.33
Cc1cc(Nc2ccccc2)c2ccccc2n1	1.5
COC(=O)/C(=C\Nc1ccc(Oc2cncc(Cl)c2)nc1)NC(=O)c1ccccc1	-0.62
O/N=C/c1c(-c2ccccc2Cl)[nH]c2ccccc12	1.7
O=C(CSc1nc2ccccc2nc1N1CCCC1)Nc1ccc(Cl)cc1	2.5
CCCCSC1=C(C#N)C(=O)NC(c2ccccc2O)S1 (configuration not stated)	0.9
O=C1CC(N2CCN(CCO)CC2)C(=O)N1c1ccc(Br)cc1 (configuration not stated)	-2.2
COc1ccc(Br)cc1S(=O)(=O)n1ccnc1C(C)C	0.28
CC(C)c1nc2sc3c(NCCN4CCOCC4)ncnc3c2c2c1CCCC2	-0.02
Cc1ccccc1Cn1c(-c2cncs2)nc2ccccc21	0.83
O=C1CC(Cc2ccccc2)C(=O)N1c1ccncc1 (configuration not stated)	-0.5
Cc1c(C)c(C)c(S(=O)(=O)Nc2cc(Cl)cc(Cl)c2)c(C)c1C	0.7
Cc1cc(C)c(C(=O)CC(=O)c2ccccc2Cl)c(O)c1	1.4
CC(C)C1C(=O)CC(c2ccccc2)NC1c1ccccc1 (configuration not stated)	0.45
C=CCN1C(=O)C(O)(CC(=O)c2ccc(CC)cc2)c2ccccc21 (configuration not stated)	3.2*
O=C(/C=C/Sc1c(Cl)cccc1Cl)c1ccc(Br)cc1	-0.12
CCn1c(SCC(=O)O)nc2ccccc21	3.1*
Cc1n[nH]c(=O)nc1NCC1CCCO1 (configuration not stated)	5.8*
CCc1c(C#N)c(SCC(=O)c2ccc3c(c2)OCO3)nc2c1C(=O)CC(C)(C)C2	-2.5
Fc1cccc(CN2CCN(C3CCCC3)CC2)c1	3.8*
C/C(=N\Nc1nnc(-c2ccccc2)c(-c2ccccc2)n1)c1ccco1	-0.28
SMILES	Dicer inh
Cc1cc(/C(N)=N/O)cc(/C(N)=N/O)c1	2.2
O/N=C/c1ccc(Br)s1	-0.25
O=C1c2ccccc2S(=O)(=O)N1CCCCCN1C(=O)c2ccccc2S1(=O)=O	0.09
CC1=C(C(=O)OCCOC(C)C)C(c2coc3ccccc3c2=O)C2=C(CC(C)(C)CC2=O)N1 (configuration not stated)	1.3
O=C(Nc1ccc2[nH]ncc2c1)C1CCC1	-0.03
COc1ccc2nc(C3C(=O)c4ccccc4C3=O)cc(Cl)c2c1	6.5*
COc1ccc(C2Nc3ccc(C)cc3-c3cc(C)nn32)cc1OC (configuration not stated)	2.7
COC(=O)c1ccc(CSc2nc(N)c3c4c(sc3n2)CCCC4)cc1	2.2
Cc1[nH]c2ccccc2c1C(OC(C)C)c1ccccn1 (configuration not stated)	-0.79
COC(=O)c1cc(NC2OC(=O)c3ccccc32)cc(C(=O)OC)c1 (configuration not stated)	-0.57
O=C(CN1C(=O)C(=O)c2ccccc21)Nc1ccccc1Cl	-1.9
CC(C)(C)C(=O)NC(=O)Nc1cc(C(F)(F)F)ccc1Cl	4.1*
COC(=O)c1c(NC(=O)CCCC(=O)O)sc2c1CCC2	4.3*
Cn1c2c(c(=O)n(C)c1=O)C(c1ccc(OC(=O)c3ccccc3)cc1)C1=C(N2)c2ccccc2C1=O (configuration not stated)	7.1*
COC(=O)c1sc(C(C)(C)C)cc1NC(=O)NC(=O)c1c(Cl)cccc1Cl	1.9
Cc1noc(C)c1NC(=O)NC1CCCc2ccccc21 (configuration not stated)	-0.44
c1ccc2c(c1)nc(NCc1ccncc1)n2CCN1CCCCC1	2.6
CN(C)/C=N/c1nnc(Sc2ccnc3cc(Cl)ccc23)s1	0.09
CC1CN(C(=O)c2cc3n(n2)C(C(F)(F)F)CC(c2ccco2)N3)CC(C)O1 (configuration not stated)	1.7
CSC1=N/C(=C\c2ccccc2O)C(=O)N1Cc1ccc(Cl)cc1	6.5
CCCCOC(=O)c1c(C)oc2ccc(NS(=O)(=O)c3cc(OC)ccc3OC)cc12	-0.97
COC(=O)c1ccc(N2C(=O)CC(N3CCN(C)CC3)C2=O)cc1 (configuration not stated)	0.87
Cc1ccc(N2C(=O)c3ccccc3C2C(=O)c2ccc(C)cc2O)cc1 (configuration not stated)	12*
COc1ccc(Br)c(C(=O)/C(C#N)=C/c2ccc(N(C)C)cc2)c1	6.2*
N/C(=N/OC(=O)Nc1ccc(Cl)cc1)c1csc([N+](=O)[O-])c1	5*
Cc1ccc(Nc2nc(C)cc(C)c2C#N)cc1	2.9
CCOC(=O)CSc1nc2ccccc2[nH]1	-0.04
CC(C)[C@@H]1CC[C@@H](C)C[C@@H]1P(=O)(c1ccccc1)c1ccccc1	-1.8
Oc1ccc(NCc2cccs2)cc1	1
